Results as given in PubChem BioAssay AID624298 (National Center for Advancing Translational Sciences (NCATS), 2012).
Results filed as inconclusive are left out. Calls of active or inactive are those of the source. Calls come from the whole dose curve; as a rule, active = well fitted activation curve with a large enough effect; inconclusive = small, poorly fitted or top-dose-only effect; inactive = no such curve, though single readings can be large or run the other way.

assay: Activators of T cell receptors: Hit Validation; details: primary human leukocytes, cytokine release by HTRF, 48 h, TCR-stimulated with anti-CD3 beads; series mostly up to 46.1 µM
Method in brief: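 Primary human leukocytes incubated 48 hr with anti-CD3 beads plus compound, without co-stimulation. Secreted IL-2 quantified by HTRF (europium cryptate donor, d2 acceptor, 665 nm emission).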
Potency is the fitted concentration of half-maximal effect.

Potency, inactive:
CC1(C)Cc2cccc(OCC(=O)NCc3ccc(F)cc3)c2O1
COc1cc(OC)cc(C(=O)Nc2ccc(S(=O)(=O)N3CCOCC3)cc2)c1
OC1CCCC1
Cc1ncc[nH]1
COc1cccc(-n2c(SCC(=O)NC3CCS(=O)(=O)C3)nc3ccccc3c2=O)c1 (stereo unspecified)
C=C(C)C(=O)OCC(C)C
CC1CCN(CCNC(=O)C2CCN(S(=O)(=O)c3cccc4nsnc34)CC2)CC1
COc1cc(C)c(NC(=S)NCCCN2CCOCC2)cc1OC
C=CCNC(=S)Nc1ccc2nsnc2c1
COc1cc(N)c(Cl)cc1C(=O)N[C@H]1CCN(CCCOc2ccc(F)cc2)C[C@H]1OC
CCOc1cc(/C=N/O)cc(Br)c1OCC(=O)NCc1ccccc1
Cc1n[nH]c(C)c1S(=O)(=O)N1CCCC(C(=O)Nc2nccs2)C1 (stereo unspecified)
CCOC(=O)c1c(NC(=O)c2ccc(N3C(=O)C4C5C=CC(C5)C4C3=O)cc2)sc2c1CCCC2 (stereo unspecified)
COc1ccccc1CC(=O)NNC(=O)CN(C)S(=O)(=O)c1ccc(Cl)cc1
Cc1cc(=O)[nH]c(N/N=C/c2cccs2)n1
Oc1ccccc1CN1CCCC(N2CCN(c3cccc(C(F)(F)F)c3)CC2)C1 (stereo unspecified)
Cn1c(=O)c2c(ncn2CC(O)CO)n(C)c1=O (stereo unspecified)
CN(C)S(=O)(=O)c1ccc2oc(SCC(=O)c3c(N)n(C4CC4)c(=O)[nH]c3=O)nc2c1
CSCCC(NC(=O)c1ccco1)C(=O)NCC1CCCO1 (stereo unspecified)
CN(C)c1cccc(C(=O)N(Cc2ccccc2)Cc2ccccc2)c1
O=C(c1cc(-c2ccc(F)cc2)nc2ccccc12)N1CCN(C2CCS(=O)(=O)C2)CC1 (stereo unspecified)
CCN(CC)c1ccc(S(=O)(=O)N2CCOCC2)cc1NC(=O)COC(=O)/C=C/c1ccccc1
S=c1[nH]nc(-c2cccnc2)n1C1CCCCC1
O=S(=O)(c1ccc(=S)[nH]c1)N1CCCCCC1
COc1ccc(N(C)S(=O)(=O)c2cccc(C(=O)N3CCN(Cc4ccc5c(c4)OCO5)CC3)c2)cc1
COc1ccccc1CNC(=O)CSc1ccc(Br)cc1
CC(=O)Nc1ccc(NC(=O)C(C)OC(=O)c2c(NC(C)=O)sc(C)c2C)cc1 (stereo unspecified)
CCCCN1CCC(COC(=O)c2cc(Cl)c(N)c3c2OCCO3)CC1
COc1cc(N=c2ssnc2Cl)c(OC)cc1Cl

Potency, active:
CCC(=C/c1sc2ccc3ccccc3c2[n+]1C)/C=C1\Sc2ccc3ccccc3c2N1C 9.96 µM
O=C(O)c1ccccc1-c1c2cc(I)c(=O)c(I)c-2oc2c(I)c(O)c(I)cc12 0.996 µM
